# Assay outcomes: PubChem BioAssay, National Center for Advancing Translational Sciences (NCATS)
# HepG2 tox-1: counter-screen for TGF-b inhibitors: cytotoxicity in HepG2 cells; Potency, µM (doses to about 46.1 µM), for inactives: top-dose activity change, negative = cytotoxicity, actives largely listed as cytotoxic; HepG2 CAGA-GFP viability, ATP luminescence, 18 h; AID 588856; hit rate 0.76% among 410,000
#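 CellTiter-Glo luminescence gave cytotoxicity after 18 hours at 37 degrees C. The cells were HepG2 CAGA-GFP in 1% FBS DMEM, stimulated with 500 pg/mL TGF-beta after compound addition. %Activity was normalised to no-cell wells (complete cell-killing) and DMSO (no toxicity), and curves were fitted and classified.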
# A549 viability: A549 cytotoxicity, counter-screen for Nrf2 inhibitors; A549 ARE-Fluc cells, CellTiter-Fluor viability, 18-24 h; Potency, µM (doses to about 46 µM), without a hit: at the highest dose activity change, negative = cytotoxicity, actives largely listed as inhibitors; hit rate 0.16% among 390,000; further: on the % scale 0 is the no-effect control and ±100 the full control effect
#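 A549 ARE-Fluc cells in 5% FBS OPTI-MEM, 5000 cells/well, rested 2 h then exposed to compounds in concentration-response for 18-24 h at 37 °C. Viability by CellTiter-Fluor fluorescence (Ex 405/Em 525) after 30 min; luciferase luminescence (BugLite, 15 min, RT) read afterwards.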
# ATXN2 expr inh: reduces ATXN2 reporter expression in HEK-293 cells | HEK-293 ATXN2-luciferase reporter, luminescence, 24 h | hit rate 0.72% among 360,000 | Potency, µM (titrated, usually from 57 µM), without a hit: top-dose activity change, negative = inhibition, actives largely listed as inhibitors; further: on the % scale 0 is the no-effect control and ±100 the full control effect; nearly all actives have a fitted effect of over 55% in size
#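 qHTS (up to 57 uM final) was run with 24 h compound exposure of reporter cells at 37 °C. Each well was multiplexed: SteadyGlo luminescence measured ATXN2-luciferase expression after a fluorogenic Gly-Phe-AFC viability readout (25 uM final).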
# TGFb SMAD3 inh: inhibitors of TGF-b signaling. HepG2 CAGA-GFP TGF-b/SMAD3 reporter, GFP fluorescence, 18 h; TGF-beta stimulated, 500 pg/mL final. Potency, µM (doses to about 46.1 µM), without a hit: at the highest dose activity, negative = inhibition, most hits filed as inhibitors. hit rate 1.2% among 410,000. AID 588855; further: on the % scale 0 is the no-effect control and ±100 the full control effect; nearly all actives have a fitted effect of over 65% in size
#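 Using HEPG2 CAGA-GFP reporter cells at 1000 cells/well, we pinned test compounds, stimulated with recombinant TGF-beta (500 pg/mL final) and measured total well GFP after 18 h.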
# Nrf2 block: inhibitors of Nrf2 signaling | A549 ARE-Fluc reporter, luciferase luminescence, 18-24 h | Potency, µM (titrated, usually from 46 µM), for inactives: top-dose activity change, negative = inhibition, most hits filed as inhibitors | hit rate 2.1% among 360,000 | AID 504444; further: on the % scale 0 is the no-effect control and ±100 the full control effect; nearly all actives have a fitted effect of over 60% in size
#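 Concentration-response testing used A549 ARE_Fluc cells at 5000 cells/well. Following an 18-24 h compound incubation, viability was read by fluorescence (Ex 405/Em 525) and luciferase output by luminescence.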
# S2 tox: cell viability loss in ATXN counter-screen | S2 cells (HEK-293 line with an ATXN2-luciferase reporter) viability, CellTiter-Fluor protease fluorescence, 24 h | Potency, µM (top dose mostly 56.7 µM), most hits filed as cytotoxic | AID 651635 | hit rate 0.49% among 400,000; further: nearly all actives have a fitted effect of over 40% in size
# TGFb confirm: TGF-b pathway inhibition, cherry-pick retest; shares compounds with TGFb SMAD3 inh; hit rate 63% among 1,600; HepG2 CAGA-GFP TGF-b reporter, GFP fluorescence, 18 h; cells stimulated with TGF-beta, 500 pg/mL; Potency, µM (highest dose often 46.1 µM), for the others: top-dose activity, negative = inhibition, actives largely listed as inhibitors; AID 720534; further: on the % scale 0 is the no-effect control and ±100 the full control effect; nearly all actives have a fitted effect of over 65% in size
# HepG2 tox-2: toxic to HepG2 cells in TGF-b counterscreen; AID 720535; shares compounds with TGFb SMAD3 inh; Potency, µM (titrated, usually from 46.1 µM), without a hit: top-dose activity, negative = cytotoxicity, usual class: inhibitors; HepG2 CAGA-GFP viability, ATP luminescence, 18 h; cells stimulated with TGF-beta, 500 pg/mL; hit rate 27% among 1,600; further: on the % scale 0 is the no-effect control and ±100 the full control effect; nearly all actives have a fitted effect of over 70% in size
# CCL64 TGFb inh: blocks TGF-b signaling in CCL64 reporter cells; shares compounds with TGFb SMAD3 inh; CCL64 CAGA-GFP reporter, TGF-b stimulated, GFP fluorescence, 18 h; Potency, µM (top dose mostly 46.1 µM), inactives show at the top dose activity, negative = inhibition, hits mostly inhibitors; hit rate 41% among 1,600; further: nearly all actives have a fitted effect of over 65% in size
# TGFb COP inh: TGF-b inhibition validated with COP promoter; hit rate 3% among 1,600; shares compounds with TGFb SMAD3 inh; HepG2 COP-GFP TGF-b reporter, GFP fluorescence, 18 h; cells stimulated by added recombinant TGF-beta; Potency, µM (titrated, usually from 46.1 µM), for inactives: at the highest dose activity, negative = inhibition, most hits filed as inhibitors; further: nearly all actives have a fitted effect of over 70% in size
# An asterisk follows results filed as active; i = inactive; ? = inconclusive; . = no result given; ! = not active in a repeat; [ ] = dose if it differs, or a comment. The list is not random: actives were taken first. Their share in the collection is about 3.8%. The call rests on the fitted dose curve; in most records, active means well fitted curve in the direction sought with a large enough effect; inconclusive means small, poorly fitted or top-dose-only effect, or another doubt; inactive means no such curve, though single readings can be large; an effect the other way counts as inactive or inconclusive. Potency means the concentration at half of the fitted maximal effect.
SMILES,HepG2 tox-1,A549 viability,ATXN2 expr inh,TGFb SMAD3 inh,Nrf2 block,S2 tox,TGFb confirm,HepG2 tox-2,CCL64 TGFb inh,TGFb COP inh
O=C(C1CCC(=O)N(C2CCCCCC2)C1)N1CCN(c2ccccc2Cl)CC1 (stereo not given),-86%,1%,.,7.1µM*,-1%,i,-29%,-20%,?,0%
CC(C)(C)NC(=O)NC(=O)CN1CCN(c2ccccc2)CC1,-7%,-4%,-17%,-6%,-18%,?,.,.,.,.
CCOC(=O)Nc1sc(C(=O)N(CC)CC)c(C)c1C(=O)OCC,-14%,-12%,-36%,-4%,-15%,?,.,.,.,.
CCOC(=O)/C(=C/c1ccco1)NC(=O)c1ccc(Br)o1,17%,-8%,-1%[11.3 µM],-4%,11%,i,.,.,.,.
O=C(NCc1ccccc1F)C1CCN(c2nn3cc(-c4ccc(F)cc4)nc3s2)CC1,-9%,10%,.,0%,?,.,.,.,.,.
COc1cc(NC(=O)c2cc3ccccc3cc2O)c(OC)cc1Cl,-58%,?,.,4.5µM*,?,i,7.3µM*,6.5µM*,5.8µM*,33%
Cc1ccc(Nc2nnc(-c3ccc(C)c(S(=O)(=O)N4CCOCC4)c3)c3ccccc23)c(C)c1,2%,6%,.,16%,9%,.,.,.,.,.
NC(=O)CC(NC(=O)c1ccccc1)c1ccc(N2CCC(N3CCCC3)CC2)c([N+](=O)[O-])c1 (stereo not given),-2%,0%,4%,1%,5%,i,.,.,.,.
Cc1ccc(S(=O)(=O)Nc2ccc(Cl)cc2C(=O)c2ccc(F)cc2)cc1,-4%,-5%,0%,-16%,?,i,.,.,.,.
Cc1cccc(N2CCN(C(=O)C3CCN(S(=O)(=O)c4cn(C)cn4)CC3)CC2)c1C,-18%,1%,.,0%,.,.,.,.,.,.
CCOC(=O)N1CC=C2C(C#N)=C(N)C(C#N)(C#N)[C@H](c3ccc(OC(C)C)c(OCC)c3)[C@H]2C1,-33%,0%,-12%,-5%,.,i,.,.,.,.
O=C(Nn1c(SCc2ccc(F)cc2)nc2ccsc2c1=O)c1ccccc1,-2%,-12%,8%,11µM*,4%,i,16µM*,?,?,53%
Cc1cc2c(s1)c1cnn(Cc3c(F)ccc(C)c3Cl)c(=O)c1n2C,.,-2%,.,.,13%,.,.,.,.,.
COc1ccc(-c2nc3ccc(Br)cn3c2Cc2cccc(Cl)c2)cc1OC,4%,.,-29%,13µM*,.,?,18µM*,?,?,22%
c1ccc(CNc2nc(NCCc3ccncc3)c3sccc3n2)cc1,-43%,.,0%,2.2µM*,.,?,1.5µM*,7.3µM*,4.6µM*,34%
Cc1ccc(NC(=O)N2CCc3c(sc4c3CCCC4)C2c2ccccc2)cc1F (stereo not given),-29%,-5%,3%,-16%,.,?,.,.,.,.
Cc1ccc(NC(=O)CN2CC(C)SC2=NC2CCCCC2)cc1 (stereo not given),-33%,3%,-18%,?,0%,?,?,-12%,8%,17%
CC(C)C[C@@H](CN1CCCC1CN1C(=S)NC[C@@H]1Cc1ccc(O)cc1)N1C[C@H](Cc2ccc(O)cc2)N(CC2CCCCCC2)C1=S (stereo not given in full),-111%,-7%,?,5.6µM*,21µM*,28µM*,21µM*,?,13µM*,?
COCCN1C[C@@H](CO)O[C@@H](n2cnc3c(N4CCCC4)ncnc32)C1,-2%,.,8%,12%,.,i,.,.,.,.
S=C(Nc1ccccn1)c1ccccn1,-62%,-5%,5%,7.1µM*,?,i,-22%,?,?,6%
CCN(CC)S(=O)(=O)c1cccc(NC(=O)c2ccc(-n3nc(C)cc3C)cc2)c1,-1%,?,?,7.9µM*,18µM*,?,?,-18%,-1%,-9%
CCOC(=O)c1c(C)[nH]c(C(=O)N/N=C/c2ccc(Br)cc2)c1C,0%,-12%,-34%,1.4µM*,9%,?,0.92µM*,-9%,?,-18%
O=c1c(CO)cc(CO)cc(CO)c1O,-17%,-5%,.,-5%,-2%,i,.,.,.,.
CN(Cc1cccc(Cl)c1Cl)C(=O)c1cccc(S(=O)(=O)N2CCN(Cc3ccccc3)CC2)c1,-1%,-16%,-23%,8.9µM*,13µM*,?,10µM*,?,?,13%
CCS(=O)(=O)c1ncc(Cl)c(C(=O)Nc2ccc(S(=O)(=O)N(C)c3ccccc3)cc2)n1,4.5µM*!,?,20µM*,3.5µM*,?,20µM*,4.6µM*,4.1µM*,1.6µM*,7.3µM*
O=C1c2cccc(OCc3ccc(F)cc3)c2CCN1Cc1ccc(F)cc1,-29%,-5%,?,6.3µM*,16µM*,i,23µM*,?,13µM*,31%
COc1ccc(CNC(=O)c2csc(Cc3ccc(OC)cc3)n2)cc1,-9%,-2%,-6%,13%,.,i,.,.,.,.
